High-throughput results deposited in PubChem by several laboratories.
Hits are enriched below; roughly 4.6% of the tested compounds scored in any of these assays.
ADAM10 inh: human ADAM10 inhibitors, primary screen, biochemical, QFRET, HTS; Disintegrin and metalloproteinase domain-containing protein 10 (Homo sapiens), O14672; recombinant ADAM10, EDANS/DABCYL FRET peptide cleavage, 3 h; inhibition, % at 7 µM; 0.62% of 370,000 active; AID 720582, 2013;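 active = inhibition above a per-campaign cutoff equal to the mean of compounds falling between control-based bounds plus 3 SD, cut at about 20% in these data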;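 note: 0% = DMSO wells while the 100% control is not disclosed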
Target sequence (O14672 214-748 limits assumed): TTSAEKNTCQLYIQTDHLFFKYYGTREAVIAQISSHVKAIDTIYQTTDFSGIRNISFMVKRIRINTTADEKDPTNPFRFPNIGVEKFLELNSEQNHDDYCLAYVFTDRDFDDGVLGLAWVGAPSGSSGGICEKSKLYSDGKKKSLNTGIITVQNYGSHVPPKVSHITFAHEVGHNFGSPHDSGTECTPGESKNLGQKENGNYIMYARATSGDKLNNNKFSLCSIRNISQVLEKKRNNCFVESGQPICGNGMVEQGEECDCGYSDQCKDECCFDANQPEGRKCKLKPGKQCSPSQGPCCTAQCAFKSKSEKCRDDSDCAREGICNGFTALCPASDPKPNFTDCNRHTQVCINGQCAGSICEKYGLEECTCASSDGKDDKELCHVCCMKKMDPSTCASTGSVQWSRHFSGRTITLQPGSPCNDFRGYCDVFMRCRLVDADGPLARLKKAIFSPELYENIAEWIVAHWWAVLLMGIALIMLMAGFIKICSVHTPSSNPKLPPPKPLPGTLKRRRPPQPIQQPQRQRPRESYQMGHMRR
FAS-TE inh: FAS thioesterase domain inhibitors, primary screen, biochemical, fluorescence intensity, uHTS; inhibition, % at 15 µM; AID 602261, 2012; Fatty acid synthase (Homo sapiens), P49327; 0.67% of 360,000 active; recombinant FAS-TE, OMFH fluorogenic substrate, fluorescence endpoint;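 active = compounds whose normalised, plate-corrected inhibition of enzyme fluorescence in the single-dose primary screen is 50% or more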;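 note: 0% = DMSO with enzyme and 100% = substrate without enzyme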
KLK7 zymogen act: proKLK7 zymogen activators, primary screen, biochemical, fluorescence intensity. activation, % at 7 µM. purified proKLK7, EDANS-DABCYL substrate fluorescence; 100% is mature enzyme control, 0% vehicle. Kallikrein-7 (Homo sapiens), P49862. 0.9% of 370,000 active. AID 652039, 2013;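 active = activation above the mean of all tested compounds plus 3 SD, computed per campaign excluding outliers beyond control limits, cut at about 13% in these data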
ADAM17 inh: ADAM17 inhibitors, primary screen, biochemical, QFRET; Disintegrin and metalloproteinase domain-containing protein 17 (Homo sapiens), P78536; recombinant ADAM17, EDANS/DABCYL FRET peptide cleavage; inhibition, % at 6.95 µM; 0.83% of 370,000 active; AID 720648, 2013;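 active = inhibition above the mean of compounds lying between control limits plus 3 SD, set per campaign, cut at about 8.5% in these data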;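 note: 0% = DMSO-only wells as the low control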
GRIN3A LBD mod: binders of NR3A ligand-binding domain, primary screen, biophysical, differential scanning fluorimetry, uHTS; NR3A LBD differential scanning fluorimetry, Tm shift; 0% = protein alone, 100% = glycine-bound protein; AID 1259313, 2017; 2.5% of 340,000 active; Tm shift relative to glycine control, % at 25 µM; Glutamate receptor ionotropic, NMDA 3A (GRIN3A) ligand-binding domain;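 active = melting temperature shift of at least 10% of the positive control shift, at one fixed dose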
Active calls of the source: *; i = inactive; . = no result shown.

SMILES	ADAM10 inh	FAS-TE inh	KLK7 zymogen act	ADAM17 inh	GRIN3A LBD mod
S=C(NCCc1ccccc1)Nc1cnc2ccccc2c1	-3	8	0	-3	14*
O=C1C(Cl)=C(N2CCC(C(=O)O)CC2)C(=O)c2ccccc21	.	20	.	.	2
O=C(CN1CCOCC1)Nc1cccc(C(F)(F)F)c1	2	-4	1	1	0
Cc1cc(Cl)ccc1OCC(=O)Nc1ccccc1NS(=O)(=O)c1cccs1	5	6	0	-3	14*
COc1cccc(/C=C/C(=O)Nc2cccc(C(C)=O)c2)c1OC	-5	7	0	1	15*
COCCNc1nc(Oc2ccccc2)c2sccc2n1	-76	0	0	-20	.
Cc1ccccc1-c1cccc2c3c([nH]c12)[C@@H]1C[C@H]2[C@@H](CN1CC3)[C@H](C)ON2C	-16	.	3	-4	.
O=C(Nc1cccc(Cl)c1)Nc1nc(-c2ccc(Cl)cc2)cs1	10	6	0	-2	36*
CCOc1ccc(S(=O)(=O)N2CCOCC2)cc1NC(=O)CSCC(=O)Nc1ccc(C)cc1	-3	2	-1	-7	11*
COc1ccc([C@H]2OC(=O)C[C@H]2C(=O)N2CCN(C(=O)C3CCCO3)CC2)cc1OC (some centres undefined)	-7	.	-1	-4	.
CCOC(=O)c1cc(-c2ccccc2)n(CCC(=O)O)c1C	4	-7	0	-1	1
Cc1ccc(NC(=O)CNC(=O)c2cccs2)cc1S(=O)(=O)Nc1ccc(Cl)cc1	14	10	1	6	12*
COc1ccc(-c2csc(NC(=O)Nc3ccccc3)n2)cc1	6	-1	0	-4	26*
N#Cc1ccc(C23CC4(C2)[C@H](CN(P(=O)(c2ccccc2)c2ccccc2)[C@@H]4c2ccccc2)C3c2ccc(Cl)nc2)cc1 (some centres undefined)	.	72*	.	.	-3
COc1cc(/C=C2\OC(=O)c3c(OC)cccc32)ccc1O	-120	-4	-3	-47	17*
O=C(Nc1ccc(F)cc1F)C1CCN(c2nnc(-n3cccc3)s2)CC1	5	.	0	2	.
CCCCCCC1CC(=O)NC(=O)N1 (centres undefined)	-4	-4	0	-1	14*
CC1CCC2(CCC(=O)N2CCCOC(=O)c2ccccc2)CC1 (centres undefined)	5	.	0	1	.
COc1ccc(CSc2nnc(SCC(=O)Nc3ccccc3-c3ccccc3)s2)cc1	9	.	0	6	.
CCCOc1ccc(-c2cc(C(C)=O)c3n(c2=O)CCC3)cc1	3	.	0	1	.
COc1cc2cc(C(=O)N/N=C/c3ccc(F)cc3)[nH]c2cc1OC	-93	-1	4	-40	13*
CC(=O)N/C(=C\c1cccc([N+](=O)[O-])c1)C(=O)NC1CCCCC1	-3	35	0	-40	11*
O=C(N/N=C/c1ccc(O)c(O)c1)c1cccc(S(=O)(=O)N2CCCC2)c1	-8	-6	0	0	2
O=C(CSc1ccc(-c2nc3ccccc3[nH]2)cn1)Nc1ccc2c(c1)OCCO2	.	-1	.	.	29*
O=C(/C=C/c1ccccc1)Nc1cccc(C(=O)NCCCc2ccccc2)c1	12	11	-2	7	27*
SMILES	ADAM10 inh	FAS-TE inh	KLK7 zymogen act	ADAM17 inh	GRIN3A LBD mod
COc1ccc(-c2coc3cc(O)cc(O)c3c2=O)cc1	1	2	0	-5	12*
O=C(CC1S/C(=N/N=C/c2c[nH]c3ccc(OCc4ccccc4)cc23)NC1=O)Nc1ccccc1 (centres undefined)	4	0	-14	1	23*
Cc1ccc(NC(=O)c2cc3ccccc3o2)cc1Cl	-24	36	-1	0	35*
Cc1ccccc1OCCC(=O)Nc1cccc(S(=O)(=O)Nc2ccccc2Cl)c1	18	28	-1	6	15*
CCCCCC(=O)NC(=S)Nc1ccc(Cl)cn1	15	10	0	7	1
CC(C)(C)OC(=O)NCCCC[C@H](NC(=O)c1[nH]cnc1C(=O)Nc1ccc(Cl)cc1)C(=O)OC(C)(C)C	.	76*	.	.	0
COc1cc([N+](=O)[O-])cc(/C=N/NC(=O)C(O)(c2ccccc2)c2ccccc2)c1O	17	22	0	2	-6
COc1ccc(NC(=O)c2cc3ccccc3[nH]2)cc1	8	-2	2	-2	24*
CC(=O)Nc1cccc(NC(=O)c2cc(-c3cccnc3)nc3ccc(Br)cc23)c1	13	19	-11	0	3
COc1ccc(NS(=O)(=O)c2ccc(NN=Cc3ccc(C(=O)O)cc3)c([N+](=O)[O-])c2)cc1	-14	.	0	0	.
COC(=O)Nc1ccc2c(c1)Nc1ccccc1CC2	-2	12	0	4	-6
Cc1ccc(-n2nc3ccc(NC(=O)c4ccc5c(c4)OCO5)cc3n2)cc1	-6	-2	0	2	13*
Cc1ccc(S(=O)(=O)N2CCCCC2CCNC(=O)C(=O)NCc2cccnc2)cc1 (centres undefined)	-1	0	0	-3	2
O=[N+]([O-])c1ccc(NN=Cc2cccc([N+](=O)[O-])c2)cc1	-4	2	0	-2	34*
C[C@H]1[C@@H](NC(=O)c2ccc(C(C)(C)C)cc2)CC[C@@]23CCCN2C(=O)CCC[C@@H]13	1	.	.	1	.
O=[N+]([O-])c1ccc2nc(-c3ccc(Cl)cc3)n(OCc3ccccc3)c2c1	6	17	0	3	18*
CCCCN1C(=O)N2Cc3ccccc3C2CS1(=O)=O (centres undefined)	1	.	0	0	.
COc1ccccc1[C@H]1C(c2cccc(Cl)c2)=NN(c2ccccc2)[C@@H]1CO	.	27	.	.	-7
O=C(Nc1ccc(OCc2ccccc2)cc1)Nc1cccnc1	0	-3	0	2	15*
O=C(NCc1ccccc1)c1cc(C2CCCCN2C(=O)CCc2ccccc2)on1 (centres undefined)	-1	6	0	-1	.
CN1c2ccc(-c3cccc(F)c3)cc2[C@H]2[C@H](CCN2S(=O)(=O)c2cccc(F)c2)[C@H]1CO	-18	.	1	-6	.
COCCOc1ccc(C(F)(F)F)cc1NC(=O)COC(=O)c1ccc(N2CCCC2=O)cc1	-14	1	1	-6	-1
